# Data: article PMC7862700, “An all-to-all approach to the identification of sequence-specific readers for epigenetic DNA modifications on cytosine”
# Assays:
# Test in all cases: DAPPL (digital affinity profiling via proximity ligation, sequencing); 10 mM Tris-HCl pH 7.5, 50 mM NaCl, 1 mM DTT, 4% glycerol, room temperature, 30 min; GST-TFs on glutathione beads, 16-mer random dsDNA library, 0.1% formaldehyde crosslink after washing; high values mean tight binding
# FEV = biological target: T1, FEV (Homo sapiens, UniProt Q99581 1-238); settings: protein: recombinant; tags: N-terminal GST; dsDNA, one strand shown
# T1 sequence: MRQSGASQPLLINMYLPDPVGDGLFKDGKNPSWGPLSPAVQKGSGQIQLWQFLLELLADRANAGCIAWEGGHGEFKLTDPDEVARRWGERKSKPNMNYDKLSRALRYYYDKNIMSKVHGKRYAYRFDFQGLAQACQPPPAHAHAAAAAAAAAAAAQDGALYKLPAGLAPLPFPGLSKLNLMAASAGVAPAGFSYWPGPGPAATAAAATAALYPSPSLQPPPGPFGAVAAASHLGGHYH
# In short: (§1)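 After expression in yeast as GST fusions, human transcription factors were bound to glutathione beads, DNA-barcoded and mixed with a tag-only sample. The pools were incubated with 200 nmole of a 16-mer random double-stranded DNA library in Tris/NaCl/DTT/glycerol buffer (30 min, room temperature), washed and crosslinked with 0.1% formaldehyde. Proximity ligation with BsaI/T4 ligase ran for 1 h at 37 °C, before PCR amplification and sequencing on an Illumina NextSeq500. Binding signal is a hexamer's read frequency for a factor divided by its frequency for the tag-only sample.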
# ETV5 = ETV5 (Homo sapiens, UniProt P41161 1-510); settings: protein: recombinant; tags: N-terminal GST; dsDNA, one strand shown
# In short: as §1
# HSF1 = HSF1 (Homo sapiens, UniProt Q00613 1-529); settings: protein: recombinant; tags: N-terminal GST; chain copies: 3; dsDNA, one strand shown
# In short: as §1
# SPIC = biological target: T2, SPIC (Homo sapiens, UniProt Q8N5J4 1-248); settings: protein: recombinant; tags: N-terminal GST; dsDNA, one strand shown
# T2 sequence: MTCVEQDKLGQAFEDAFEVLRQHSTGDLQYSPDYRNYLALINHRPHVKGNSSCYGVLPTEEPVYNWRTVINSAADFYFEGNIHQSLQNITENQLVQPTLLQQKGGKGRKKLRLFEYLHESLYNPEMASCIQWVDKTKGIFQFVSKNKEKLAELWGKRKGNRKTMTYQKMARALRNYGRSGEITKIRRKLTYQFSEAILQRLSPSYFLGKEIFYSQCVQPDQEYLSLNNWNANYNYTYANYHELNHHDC
# In short: as §1
# ELF4 = ELF4 (Homo sapiens, UniProt Q99607 1-663); settings: protein: recombinant; tags: N-terminal GST; dsDNA, one strand shown
# In short: as §1
# ELK4 = biological target: T3, ELK4 (Homo sapiens, UniProt P28324-2 1-405); settings: protein: recombinant; tags: N-terminal GST; dsDNA, one strand shown
# T3 sequence: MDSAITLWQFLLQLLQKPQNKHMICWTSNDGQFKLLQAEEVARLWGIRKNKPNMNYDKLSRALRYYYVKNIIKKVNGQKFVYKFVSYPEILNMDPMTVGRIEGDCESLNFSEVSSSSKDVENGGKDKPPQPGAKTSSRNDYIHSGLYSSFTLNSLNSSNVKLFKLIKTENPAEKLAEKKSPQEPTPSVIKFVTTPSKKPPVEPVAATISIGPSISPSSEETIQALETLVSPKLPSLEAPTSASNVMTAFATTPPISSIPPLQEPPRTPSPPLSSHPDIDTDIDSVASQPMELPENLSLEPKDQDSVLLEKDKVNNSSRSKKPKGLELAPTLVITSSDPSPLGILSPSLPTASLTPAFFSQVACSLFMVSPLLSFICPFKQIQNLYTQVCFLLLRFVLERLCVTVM
# In short: as §1
# ETV2 = biological target: T4, ETV2 (Homo sapiens, UniProt O00321 1-342); settings: protein: recombinant; tags: N-terminal GST; dsDNA, one strand shown
# T4 sequence: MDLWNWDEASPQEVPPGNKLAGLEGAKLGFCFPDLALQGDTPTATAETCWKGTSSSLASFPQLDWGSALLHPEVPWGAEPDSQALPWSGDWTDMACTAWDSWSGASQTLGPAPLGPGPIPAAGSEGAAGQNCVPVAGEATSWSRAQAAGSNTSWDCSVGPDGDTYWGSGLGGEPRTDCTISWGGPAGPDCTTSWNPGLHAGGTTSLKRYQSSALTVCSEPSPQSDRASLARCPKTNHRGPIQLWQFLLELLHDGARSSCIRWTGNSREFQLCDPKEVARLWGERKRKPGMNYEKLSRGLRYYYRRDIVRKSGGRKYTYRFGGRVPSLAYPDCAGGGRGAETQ
# In short: as §1
# ELF3 = biological target: T5, ELF3 (Homo sapiens, UniProt P78545 1-371); settings: protein: recombinant; tags: N-terminal GST; dsDNA, one strand shown
# T5 sequence: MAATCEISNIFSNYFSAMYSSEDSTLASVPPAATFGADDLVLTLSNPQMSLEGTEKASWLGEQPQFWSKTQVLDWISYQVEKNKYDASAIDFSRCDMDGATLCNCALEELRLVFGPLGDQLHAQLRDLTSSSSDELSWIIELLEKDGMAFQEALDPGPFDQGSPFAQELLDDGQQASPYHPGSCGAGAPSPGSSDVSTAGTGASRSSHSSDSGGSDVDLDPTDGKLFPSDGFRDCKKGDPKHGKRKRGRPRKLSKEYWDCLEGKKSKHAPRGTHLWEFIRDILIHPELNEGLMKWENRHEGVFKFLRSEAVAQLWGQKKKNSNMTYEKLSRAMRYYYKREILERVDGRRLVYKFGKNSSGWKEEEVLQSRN
# In short: as §1
# CRX = CRX (Homo sapiens, UniProt O43186 1-299); settings: protein: recombinant; tags: N-terminal GST; dsDNA, one strand shown
# In short: as §1
# ETV1 = ETV1 (Homo sapiens, UniProt P50549 1-477); settings: protein: recombinant; tags: N-terminal GST; dsDNA, one strand shown
# In short: as §1
# ERF = biological target: T6, ERF (Homo sapiens, UniProt P50548 1-548); settings: protein: recombinant; tags: N-terminal GST; dsDNA, one strand shown
# T6 sequence: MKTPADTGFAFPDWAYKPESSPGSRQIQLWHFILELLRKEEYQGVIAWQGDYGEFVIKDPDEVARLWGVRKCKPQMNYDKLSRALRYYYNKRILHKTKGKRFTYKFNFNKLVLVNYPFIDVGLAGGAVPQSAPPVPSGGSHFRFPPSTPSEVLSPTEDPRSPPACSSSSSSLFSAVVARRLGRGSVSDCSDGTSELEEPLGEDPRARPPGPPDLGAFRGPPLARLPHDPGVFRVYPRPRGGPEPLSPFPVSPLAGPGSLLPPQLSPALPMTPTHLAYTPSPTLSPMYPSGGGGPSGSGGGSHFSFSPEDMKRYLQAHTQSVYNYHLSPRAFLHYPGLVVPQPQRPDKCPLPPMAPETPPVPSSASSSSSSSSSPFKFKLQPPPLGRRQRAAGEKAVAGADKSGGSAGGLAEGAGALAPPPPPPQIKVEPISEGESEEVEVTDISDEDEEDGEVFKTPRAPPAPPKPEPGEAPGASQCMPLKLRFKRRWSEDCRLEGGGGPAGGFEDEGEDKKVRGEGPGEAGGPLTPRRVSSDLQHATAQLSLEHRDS
# In short: as §1
# ETV3L = biological target: T7, ETV3L (Homo sapiens, UniProt Q6ZN32 1-361); settings: protein: recombinant; tags: N-terminal GST; dsDNA, one strand shown
# T7 sequence: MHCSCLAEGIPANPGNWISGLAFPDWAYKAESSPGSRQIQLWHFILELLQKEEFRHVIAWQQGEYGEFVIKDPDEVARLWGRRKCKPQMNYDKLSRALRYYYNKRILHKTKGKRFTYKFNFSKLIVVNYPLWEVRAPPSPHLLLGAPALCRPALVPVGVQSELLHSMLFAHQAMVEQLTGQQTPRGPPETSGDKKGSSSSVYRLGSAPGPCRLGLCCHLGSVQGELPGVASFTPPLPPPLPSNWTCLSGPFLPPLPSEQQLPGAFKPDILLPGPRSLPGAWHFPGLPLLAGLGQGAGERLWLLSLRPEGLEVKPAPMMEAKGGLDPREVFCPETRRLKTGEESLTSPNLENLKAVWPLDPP
# In short: as §1
# ETS2 = biological target: T8, ETS2 (Homo sapiens, UniProt P15036 1-469); settings: protein: recombinant; tags: N-terminal GST; dsDNA, one strand shown
# T8 sequence: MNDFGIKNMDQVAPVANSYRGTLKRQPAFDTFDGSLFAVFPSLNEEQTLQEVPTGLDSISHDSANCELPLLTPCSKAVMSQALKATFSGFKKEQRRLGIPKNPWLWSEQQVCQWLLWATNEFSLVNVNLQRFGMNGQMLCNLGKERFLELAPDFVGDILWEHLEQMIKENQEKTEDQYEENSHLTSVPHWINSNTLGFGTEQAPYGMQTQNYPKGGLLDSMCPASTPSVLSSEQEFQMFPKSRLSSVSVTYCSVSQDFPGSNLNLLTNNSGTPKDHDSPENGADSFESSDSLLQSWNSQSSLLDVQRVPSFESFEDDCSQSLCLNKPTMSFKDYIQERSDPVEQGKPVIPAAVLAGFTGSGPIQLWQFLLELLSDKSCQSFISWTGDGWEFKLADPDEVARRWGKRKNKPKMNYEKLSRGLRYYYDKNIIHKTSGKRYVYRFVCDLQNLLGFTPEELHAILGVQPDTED
# In short: as §1
# SPDEF = biological target: T9, SPDEF (Homo sapiens, UniProt O95238 1-335); settings: protein: recombinant; tags: N-terminal GST; dsDNA, one strand shown
# T9 sequence: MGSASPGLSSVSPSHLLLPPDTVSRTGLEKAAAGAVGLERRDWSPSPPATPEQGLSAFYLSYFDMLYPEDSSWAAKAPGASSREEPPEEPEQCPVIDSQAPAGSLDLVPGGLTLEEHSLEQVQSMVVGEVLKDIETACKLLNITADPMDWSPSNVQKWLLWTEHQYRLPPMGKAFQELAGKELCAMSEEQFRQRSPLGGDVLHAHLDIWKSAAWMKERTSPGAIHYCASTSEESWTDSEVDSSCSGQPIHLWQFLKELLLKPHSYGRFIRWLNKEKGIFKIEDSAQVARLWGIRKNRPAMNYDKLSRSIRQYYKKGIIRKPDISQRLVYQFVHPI
# In short: as §1
# ETV7 = biological target: T10, ETV7 (Homo sapiens, UniProt Q9Y603 1-341); settings: protein: recombinant; tags: N-terminal GST; dsDNA, one strand shown
# T10 sequence: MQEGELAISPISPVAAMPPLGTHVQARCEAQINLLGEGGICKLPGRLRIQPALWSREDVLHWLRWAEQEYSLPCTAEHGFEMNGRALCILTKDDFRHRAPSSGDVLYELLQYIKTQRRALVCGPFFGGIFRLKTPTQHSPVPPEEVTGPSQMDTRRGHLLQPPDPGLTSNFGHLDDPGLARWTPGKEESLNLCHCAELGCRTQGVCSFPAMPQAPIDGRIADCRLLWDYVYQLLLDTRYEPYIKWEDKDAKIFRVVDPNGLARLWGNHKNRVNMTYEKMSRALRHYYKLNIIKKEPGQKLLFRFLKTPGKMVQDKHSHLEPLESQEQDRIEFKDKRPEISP
# In short: as §1
# ELF5 = biological target: T11, ELF5 (Homo sapiens, UniProt Q9UKW6-2 1-255); settings: protein: recombinant; tags: N-terminal GST; dsDNA, one strand shown
# T11 sequence: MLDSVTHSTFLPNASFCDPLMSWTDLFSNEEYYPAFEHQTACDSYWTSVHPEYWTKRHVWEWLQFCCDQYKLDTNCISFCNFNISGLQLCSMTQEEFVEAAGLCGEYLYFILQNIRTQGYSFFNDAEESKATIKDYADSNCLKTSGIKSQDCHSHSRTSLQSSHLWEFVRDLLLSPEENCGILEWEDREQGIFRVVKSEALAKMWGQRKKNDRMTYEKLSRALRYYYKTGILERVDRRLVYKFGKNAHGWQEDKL
# In short: as §1
# ETV3 = biological target: T12, ETV3 (Homo sapiens, UniProt P41162-2 1-143); settings: protein: recombinant; tags: N-terminal GST; dsDNA, one strand shown
# T12 sequence: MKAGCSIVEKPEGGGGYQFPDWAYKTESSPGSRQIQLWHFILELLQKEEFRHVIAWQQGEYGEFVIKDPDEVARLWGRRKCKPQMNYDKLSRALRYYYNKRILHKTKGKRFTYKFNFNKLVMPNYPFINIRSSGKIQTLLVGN
# In short: as §1
# ETV6 = ETV6 (Homo sapiens, UniProt P41212 1-452); settings: protein: recombinant; tags: N-terminal GST; dsDNA, one strand shown
# In short: as §1
# Sequence of HSF1 (Q00613 whole entry): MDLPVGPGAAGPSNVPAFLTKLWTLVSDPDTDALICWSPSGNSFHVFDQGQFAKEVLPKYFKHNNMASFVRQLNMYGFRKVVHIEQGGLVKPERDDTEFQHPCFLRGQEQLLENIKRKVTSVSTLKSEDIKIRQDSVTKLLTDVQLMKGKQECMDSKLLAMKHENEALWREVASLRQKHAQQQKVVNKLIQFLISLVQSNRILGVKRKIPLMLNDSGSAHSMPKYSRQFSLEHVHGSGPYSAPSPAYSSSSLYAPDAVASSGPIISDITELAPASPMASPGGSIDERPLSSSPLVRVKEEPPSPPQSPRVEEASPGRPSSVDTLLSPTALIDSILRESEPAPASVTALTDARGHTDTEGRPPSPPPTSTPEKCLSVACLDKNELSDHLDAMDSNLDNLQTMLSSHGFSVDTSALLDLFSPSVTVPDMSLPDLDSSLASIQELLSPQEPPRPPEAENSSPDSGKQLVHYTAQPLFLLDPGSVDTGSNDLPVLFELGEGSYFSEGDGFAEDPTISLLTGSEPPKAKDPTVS
# Sequence of ETV1 (P50549 whole entry): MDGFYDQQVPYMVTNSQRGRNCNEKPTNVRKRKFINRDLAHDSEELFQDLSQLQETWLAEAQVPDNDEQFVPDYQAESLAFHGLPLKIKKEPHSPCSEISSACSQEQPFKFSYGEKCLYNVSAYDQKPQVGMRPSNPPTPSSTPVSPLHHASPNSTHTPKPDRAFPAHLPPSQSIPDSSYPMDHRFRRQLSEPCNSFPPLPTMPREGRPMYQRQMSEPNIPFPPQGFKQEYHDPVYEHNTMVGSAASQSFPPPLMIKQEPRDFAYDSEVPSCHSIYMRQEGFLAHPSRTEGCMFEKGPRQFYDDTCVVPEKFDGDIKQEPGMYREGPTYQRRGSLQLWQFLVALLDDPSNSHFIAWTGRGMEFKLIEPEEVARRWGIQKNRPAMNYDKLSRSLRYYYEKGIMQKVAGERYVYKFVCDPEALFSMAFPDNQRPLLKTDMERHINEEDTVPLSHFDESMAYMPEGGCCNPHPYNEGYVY
# Sequence of CRX (O43186 whole entry): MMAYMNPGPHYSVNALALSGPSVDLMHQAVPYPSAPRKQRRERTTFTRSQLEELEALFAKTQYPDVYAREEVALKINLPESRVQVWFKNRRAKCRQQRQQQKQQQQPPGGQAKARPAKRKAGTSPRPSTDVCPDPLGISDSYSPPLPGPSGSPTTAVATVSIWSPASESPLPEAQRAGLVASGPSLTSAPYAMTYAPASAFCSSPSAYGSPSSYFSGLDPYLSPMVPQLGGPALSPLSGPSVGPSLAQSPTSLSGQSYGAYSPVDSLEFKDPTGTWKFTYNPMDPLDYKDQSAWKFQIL
# Sequence of ETV6 (P41212 whole entry): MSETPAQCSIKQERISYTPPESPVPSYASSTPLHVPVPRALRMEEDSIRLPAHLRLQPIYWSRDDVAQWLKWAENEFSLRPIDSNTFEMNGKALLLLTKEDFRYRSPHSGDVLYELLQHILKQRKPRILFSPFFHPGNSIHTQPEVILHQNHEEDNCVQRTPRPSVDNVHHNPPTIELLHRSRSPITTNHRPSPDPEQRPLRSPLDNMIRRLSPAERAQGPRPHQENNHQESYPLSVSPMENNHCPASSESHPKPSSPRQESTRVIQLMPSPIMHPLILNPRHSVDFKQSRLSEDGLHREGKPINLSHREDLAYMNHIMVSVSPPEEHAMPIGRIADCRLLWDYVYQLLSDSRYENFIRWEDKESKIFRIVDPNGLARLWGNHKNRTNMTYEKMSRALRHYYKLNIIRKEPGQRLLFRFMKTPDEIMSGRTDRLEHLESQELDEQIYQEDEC
# Sequence of ETV5 (P41161 whole entry): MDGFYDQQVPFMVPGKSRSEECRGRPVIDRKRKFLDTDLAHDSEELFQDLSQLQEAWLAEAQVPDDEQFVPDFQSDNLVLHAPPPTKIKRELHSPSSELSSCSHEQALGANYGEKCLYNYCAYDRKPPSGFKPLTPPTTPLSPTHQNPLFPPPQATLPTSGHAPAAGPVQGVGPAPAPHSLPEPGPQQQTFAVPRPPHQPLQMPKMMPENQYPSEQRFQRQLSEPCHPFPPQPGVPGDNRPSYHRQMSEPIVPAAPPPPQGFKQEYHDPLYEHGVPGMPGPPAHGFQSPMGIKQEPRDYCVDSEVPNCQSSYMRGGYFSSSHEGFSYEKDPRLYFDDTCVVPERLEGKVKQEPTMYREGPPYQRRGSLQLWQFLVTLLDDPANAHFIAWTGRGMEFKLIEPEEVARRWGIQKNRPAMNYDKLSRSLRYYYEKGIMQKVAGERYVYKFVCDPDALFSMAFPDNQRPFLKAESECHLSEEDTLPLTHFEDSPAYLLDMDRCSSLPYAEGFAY
# Sequence of ELF4 (Q99607 whole entry): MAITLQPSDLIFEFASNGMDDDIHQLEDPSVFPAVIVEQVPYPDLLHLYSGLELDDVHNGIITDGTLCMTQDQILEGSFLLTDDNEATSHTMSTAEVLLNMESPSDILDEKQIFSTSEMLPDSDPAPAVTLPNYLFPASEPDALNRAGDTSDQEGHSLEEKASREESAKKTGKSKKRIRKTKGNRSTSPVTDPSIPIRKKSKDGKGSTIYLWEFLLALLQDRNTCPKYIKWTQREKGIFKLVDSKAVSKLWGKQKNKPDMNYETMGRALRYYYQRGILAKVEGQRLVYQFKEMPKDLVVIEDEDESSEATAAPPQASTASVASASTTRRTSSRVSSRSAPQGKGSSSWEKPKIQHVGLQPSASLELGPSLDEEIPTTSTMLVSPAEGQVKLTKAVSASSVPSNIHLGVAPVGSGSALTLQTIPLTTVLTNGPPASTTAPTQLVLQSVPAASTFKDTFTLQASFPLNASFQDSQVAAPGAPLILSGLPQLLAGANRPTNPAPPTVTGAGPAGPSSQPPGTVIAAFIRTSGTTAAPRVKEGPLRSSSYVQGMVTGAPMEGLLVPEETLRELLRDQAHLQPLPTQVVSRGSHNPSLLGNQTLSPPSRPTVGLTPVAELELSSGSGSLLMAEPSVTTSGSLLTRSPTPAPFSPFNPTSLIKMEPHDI
sequence,measurement,setting,value
TATCAT,binding signal,FEV,"1.16 fold enrichment (6-mer frequency, TF over GST control)"
same,binding signal,ETV5,"1.07 fold enrichment (6-mer frequency, TF over GST control)"
same,binding signal,HSF1,"1.16 fold enrichment (6-mer frequency, TF over GST control)"
same,binding signal,SPIC,"1.25 fold enrichment (6-mer frequency, TF over GST control)"
same,binding signal,ELF4,"1.21 fold enrichment (6-mer frequency, TF over GST control)"
same,binding signal,ELK4,"1.16 fold enrichment (6-mer frequency, TF over GST control)"
same,binding signal,ETV2,"1.24 fold enrichment (6-mer frequency, TF over GST control)"
same,binding signal,ELF3,"1.11 fold enrichment (6-mer frequency, TF over GST control)"
same,binding signal,CRX,"1.41 fold enrichment (6-mer frequency, TF over GST control)"
same,binding signal,ETV1,"1.13 fold enrichment (6-mer frequency, TF over GST control)"
same,binding signal,ERF,"1.14 fold enrichment (6-mer frequency, TF over GST control)"
same,binding signal,ETV3L,"1.21 fold enrichment (6-mer frequency, TF over GST control)"
same,binding signal,ETS2,"1.13 fold enrichment (6-mer frequency, TF over GST control)"
same,binding signal,SPDEF,"1.09 fold enrichment (6-mer frequency, TF over GST control)"
same,binding signal,ETV7,"1.1 fold enrichment (6-mer frequency, TF over GST control)"
same,binding signal,ELF5,"1.15 fold enrichment (6-mer frequency, TF over GST control)"
same,binding signal,ETV3,"1.21 fold enrichment (6-mer frequency, TF over GST control)"
same,binding signal,ETV6,"1.05 fold enrichment (6-mer frequency, TF over GST control)"
